{
  "source": "PubChem BioAssay (NCATS)",
  "note": "Results filed as inconclusive are left out. Entries that show only a call come without a potency. Active and inactive are the calls of the source. The call rests on the fitted dose curve; in most records, active means well fitted cell-killing curve with a large enough effect; inconclusive means small, poorly fitted or top-dose-only effect, or effect the other way; inactive means no such curve, though single readings can be large or run the other way. Potency means the concentration at half of the fitted maximal effect.",
  "data": [
    {"test": "Quantitative highthroughput screen to assess conditional lethalithy of NOMO1 cells grown in Human Plasma-Like Medium with dialyzed fetal bovine serum (HPLM+ds) (AID 1963878); further: nearly all actives have a fitted effect of over 35% in size", "details": "NOMO1 AML cells in HPLM+ds, CellTiter-Glo viability, 48 h; series mostly up to 45.8 µM", "outline": "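Each medium arm—HPLM with 10% dialyzed FBS, or RPMI1640 with 5 mM glucose and 10% untreated or dialyzed FBS—was screened against an 11-point, 3-fold compound titration for 48 h at 37 °C, with CellTiter-Glo luminescence as endpoint.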", "values": [
      {"smiles": "COc1cccc(N(C)C(=S)Oc2ccc3c(c2)CCCC3)n1", "Potency": "inactive"},
      {"smiles": "CCCCC(C=O)NC(=O)C(CC(C)C)NC(=O)OCc1ccccc1", "note": "(stereo not drawn)", "Potency": "inactive"},
      {"smiles": "Fc1ccc(C(c2ccc(F)cc2)N2CCN(CC=Cc3ccccc3)CC2)cc1", "Potency": "inactive"},
      {"smiles": "Cc1nn(C)c2c1C(c1ccc(C(F)(F)F)cc1)C(C#N)=C(N)O2", "note": "(stereo not drawn)", "Potency": "inactive"},
      {"smiles": "CCCCCCCCCCCCCCCC(=O)OC[C@@H](NC(=O)C(Cl)Cl)[C@H](O)c1ccc([N+](=O)[O-])cc1", "Potency": "inactive"},
      {"smiles": "COc1cc(C=CC(=O)CC(=O)C=Cc2ccc(O)c(OC)c2)ccc1O", "Potency": "24100 nM (active)"},
      {"smiles": "CC(=O)N1CCN(c2ccc(OC[C@H]3CO[C@](Cn4ccnc4)(c4ccc(Cl)cc4Cl)O3)cc2)CC1", "Potency": "inactive"},
      {"smiles": "Cc1c(-c2cccc3c(CCCOc4cccc5ccccc45)c(C(=O)O)n(Cc4cccnc4)c23)c(COc2ccc(N3CCN([S+](=O)([O-])N(C)C)CC3)cc2)nn1C", "Potency": "inactive"},
      {"smiles": "C[C@]12C=CC(=O)N[C@@H]1CC[C@H]1[C@H]3CC[C@@H](C(=O)Nc4cc(C(F)(F)F)ccc4C(F)(F)F)[C@@]3(C)CC[C@@H]12", "Potency": "inactive"},
      {"smiles": "CCC=CC[C@H]1C(=O)CC[C@@H]1CC(=O)OC", "Potency": "inactive"},
      {"smiles": "CS[C@H]1SC[C@@H]2C(=O)N(C)[C@H](C(C)C)C(=O)OC[C@H](NC(=O)c3cnc4ccccc4n3)C(=O)N[C@H](C)C(=O)N(C)[C@@H]1C(=O)N(C)[C@H](C(C)C)C(=O)OC[C@H](NC(=O)c1cnc3ccccc3n1)C(=O)N[C@H](C)C(=O)N2C", "Potency": "14.8 nM (active)"},
      {"smiles": "O=C(C=CC#Cc1cccc(NS(=O)(=O)c2ccccc2)c1)NO", "Potency": "3320 nM (active)"},
      {"smiles": "CC(C)CN(C[C@H](O)[C@H](Cc1ccccc1)NC(=O)O[C@H]1CCOC1)S(=O)(=O)c1ccc(N)cc1", "Potency": "inactive"},
      {"smiles": "C[C@@H]1[C@H](C)CC[C@]2(C(=O)O)CC[C@]3(C)C(=CC[C@@H]4[C@@]5(C)C[C@@H](O)[C@H](O)[C@@](C)(CO)[C@H]5CC[C@]43C)[C@@H]12", "Potency": "inactive"},
      {"smiles": "O=C(C=Cc1c(C(=O)O)[nH]c2cc(Cl)cc(Cl)c12)Nc1ccccc1", "Potency": "inactive"},
      {"smiles": "CC1CC2C3CCC4=CC(=O)C=C[C@]4(C)[C@@]3(F)[C@@H](O)C[C@]2(C)[C@@]1(O)C(=O)CO", "note": "(stereo partly drawn)", "Potency": "inactive"},
      {"smiles": "Nc1ncnc2c1ncn2[C@@H]1O[C@H](CO)C[C@@H]1O", "Potency": "inactive"},
      {"smiles": "CC1(C)O[C@@H]2C[C@@H]3[C@H]4C[C@@H](F)C5=CC(=O)C=C[C@]5(C)[C@@]4(F)[C@@H](O)C[C@]3(C)[C@]2(C(=O)CO)O1", "Potency": "inactive"},
      {"smiles": "CCC(=O)OCC(=O)[C@@]1(OC(=O)CC)[C@@H](C)C[C@@H]2[C@H]3CCC4=CC(=O)C=C[C@]4(C)[C@@]3(F)[C@@H](O)C[C@@]21C", "Potency": "1660 nM (active)"},
      {"smiles": "CCN(CC)CCNC(=O)c1c(C)[nH]c(C=C2C(=O)Nc3ccc(F)cc32)c1C", "Potency": "171 nM (active)"},
      {"smiles": "CCC(=C(CC)c1ccc(O)cc1)c1ccc(O)cc1", "Potency": "inactive"},
      {"smiles": "CC(C)c1onc(-c2c(Cl)cccc2Cl)c1COc1ccc(C=Cc2cccc(C(=O)O)c2)c(Cl)c1", "Potency": "inactive"},
      {"smiles": "O=C(NNC(=O)c1ccc(CNS(=O)(=O)c2ccc(F)c(Cl)c2)cc1)c1ccccc1", "Potency": "inactive"},
      {"smiles": "CNC[C@@H](O)[C@@H](O)[C@H](O)[C@H](O)CO", "Potency": "526 nM (active)"},
      {"smiles": "C[C@H]1C[C@@H]2[C@@H]([C@@H](O)C[C@@]3(C)[C@H]2CC[C@]3(O)C(=O)CO)[C@@]2(C)C=CC(=O)C=C12", "Potency": "inactive"},
      {"smiles": "CO[C@H]1/C=C\\O[C@@]2(C)Oc3c(C)c(O)c4c(O)c(c(C=NN5CCN(C6CCCC6)CC5)c(O)c4c3C2=O)NC(=O)C(C)=CC=C[C@H](C)[C@H](O)[C@@H](C)[C@@H](O)[C@@H](C)[C@H](OC(C)=O)[C@H]1C", "Potency": "2350 nM (active)"},
      {"smiles": "CC(C=CC1=C(C)CCCC1(C)C)=CC=CC(C)=CC(=O)O", "Potency": "inactive"},
      {"smiles": "C[C@H](CCC(=O)O)[C@H]1CC[C@H]2[C@H]3[C@@H](CC[C@]12C)[C@@]1(C)CC[C@@H](O)C[C@H]1C[C@@H]3O", "Potency": "inactive"},
      {"smiles": "CCCCCCCc1ccc(CCc2cccc(O)c2C(=O)O)cc1", "Potency": "inactive"},
      {"smiles": "Cc1cccc(C#Cc2ccccc2)n1", "Potency": "inactive"},
      {"smiles": "C[C@H]1[C@H](NC(=O)C(=NOC(C)(C)C(=O)O)c2csc(N)n2)C(=O)N1S(=O)(=O)O", "Potency": "inactive"},
      {"smiles": "CC[C@]1(O)C[C@@H]2CN(CCc3c([nH]c4ccccc34)[C@@](C(=O)OC)(c3cc4c(cc3OC)N(C=O)[C@@H]3C45CCN4CC=C[C@](CC)([C@H]45)[C@@H](OC(C)=O)[C@]3(O)C(=O)OC)C2)C1", "note": "(stereo partly drawn)", "Potency": "inactive"},
      {"smiles": "COC(=O)N[C@H](C(=O)N1CCC[C@@H]1c1ncc(-c2ccc(-c3ccc(-c4cnc([C@@H]5CCCN5C(=O)[C@@H](NC(=O)OC)C(C)C)[nH]4)cc3)cc2)[nH]1)C(C)C", "Potency": "inactive"},
      {"smiles": "CC(C)=CCCC(C)=CCCC(C)=CCCC(C)=CCCC(C)=CCCC(C)=CCCC(C)=CCCC(C)=CCCC(C)=CCO", "Potency": "inactive"},
      {"smiles": "OCC(O)C(O)C(O)CO", "note": "(stereo not drawn)", "Potency": "inactive"},
      {"smiles": "CC[C@H]1OC(=O)[C@H](C)[C@@H](O[C@H]2C[C@@](C)(OC)[C@@H](O)[C@H](C)O2)[C@H](C)[C@@H](O[C@@H]2O[C@H](C)C[C@H](N(C)C)[C@@H]2O)[C@](C)(O)C[C@@H](C)CN(C)[C@H](C)[C@@H](O)[C@]1(C)O", "Potency": "inactive"},
      {"smiles": "C[C@@H]1CC=CC=CC=CC=C[C@@H](O[C@@H]2O[C@H](C)[C@@H](O)[C@H](N)[C@H]2O)C[C@@H]2O[C@](O)(C[C@@H](O)C[C@@H]3O[C@@H]3C=CC(=O)O1)C[C@H](O)[C@@H]2C(=O)O", "Potency": "inactive"},
      {"smiles": "O=c1ccc2ccc(O)c(O)c2o1", "Potency": "inactive"}
    ]}
  ]
}
